Results from PubChem BioAssay.
Calls of active or inactive are those of the source.

Tests used:
[1] = E. coli DRC41 culture turbidity changes, primary screen, E. coli filamentation inducer project, strain DRC41, OD650, 48 h (AID 1152);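 also: E. coli MC1000 strain DRC41 lacking acrAB efflux pump and sulA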; settings: E. coli DRC41 (acrAB sulA), higher = more signal, called active from +8 up or from −8 down
[2] = small-molecule binders of probe aLefty1, primary screen, biochemical, small-molecule microarray, 635/667 nm fluorescence (AID 1153); settings: higher = more signal;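 also: score merges spot fluorescence with signal-to-noise ratio from the scanned slide images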
[3] = PSAC antagonists in infected red cells, primary screen, cell-based, P. falciparum Indochina, OD700, 1 h (AID 1154); settings: P. falciparum Indochina infected RBC osmotic lysis, higher = more signal, called active from +8 up or from −8 down
[4] = PSAC antagonists in infected red cells, primary screen, cell-based, P. falciparum Indochina, OD700, 2 h (AID 1155);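 also: lysis reports solute entry through the parasite surface anion channel PSAC; channel blockers reduce lysis of infected cells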; settings: P. falciparum Indochina infected erythrocytes, osmotic lysis OD700; higher = more signal, called active from +8 up or from −8 down
[5] = osmotic lysis modulators in infected erythrocytes, primary screen, PSAC antagonist project, cell-based, P. falciparum Indochina, OD700, 3 h (AID 1156); settings: higher = more signal, called active from +8 up or from −8 down
[6] = PSAC antagonists in infected red cells, primary screen, cell-based, P. falciparum Indochina, OD700, 18 h (AID 1157); settings: P. falciparum Indochina infected erythrocytes, osmotic lysis OD700, 18 h; higher = more signal, called active from +8 up or from −8 down
[7] = modulators of S6 phosphorylation in cells, primary screen, cell-based, A549, cytoblot, luminescence, serum-stimulated (AID 1158); settings: A549 phospho-S6 cytoblot, 5 h, higher = more signal;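 also: serum-stimulated A549 lung adenocarcinoma cells; signal is phosphorylated S6 detected by cytoblot immunostaining with HRP secondary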
[8] = biological target: NADPH oxidase 2 (Homo sapiens) (UniProt P04839); experiment: NOX2-dependent H2O2 signal modulators, primary screen, NOX inhibitor project, cell-based, HEK293-NOX2, PMA-stimulated, Amplex Red fluorescence (AID 1159); settings: 45 min, higher = more signal, called active from +8 up or from −8 down; also: test concentration not given here
[9] = biological target: NADPH oxidase 4 (Homo sapiens) (UniProt Q9NPH5); experiment: NOX4-dependent H2O2 signal modulators, primary screen, NOX inhibitor project, cell-based, HEK293-NOX4, tetracycline-induced, Amplex Red fluorescence (AID 1160); settings: 45 min, higher = more signal, called active from +8 up or from −8 down
[10] = biological target: NADPH oxidase 5 (Homo sapiens) (UniProt Q96PH1); experiment: NOX5-dependent H2O2 signal modulators, primary screen, NOX inhibitor project, cell-based, HEK293-NOX5, Amplex Red fluorescence (AID 1161); settings: HEK293-NOX5, ionomycin, 45 min, higher = more signal
[11] = A549 cell viability effects, profiling panel, calcein-AM fluorescence, 48 h, basal (AID 1162); settings: higher = more signal; also: test concentration not given here
[12] = adipocyte viability effects, profiling panel, cell-based, 3T3-L1 adipocytes, calcein-AM fluorescence, 48 h, basal (AID 1163); settings: 3T3-L1 adipocytes viability, higher = more signal; also: test concentration not given here
[13] = HepG2 cell viability effects, profiling panel, calcein-AM fluorescence, 48 h, basal (AID 1164); settings: higher = more signal; also: test concentration not given here
[14] = MM1S cell viability effects, profiling panel, calcein-AM fluorescence, 48 h, basal (AID 1165); settings: higher = more signal;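 also: viability of MM1S multiple myeloma cells under basal unstimulated conditions; test concentration not given here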
[15] = basal RPMI8226 viability, no added stimulus, profiling panel, cell-based, calcein-AM fluorescence, 48 h, PK04 Diversity Set (AID 1166); settings: RPMI8226 myeloma viability, higher = more signal;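 also: cells grown under basal conditions without added stimulus; test concentration not given here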
[16] = basal HepG2 mitochondrial membrane potential changes, profiling panel, cell-based, JC-1 fluorescence, 24 h, 100 nL compound (AID 1167); settings: higher = more signal; also: test concentration not given here
[17] = basal 3T3-L1 adipocyte mitochondrial potential changes, profiling panel, cell-based, JC-1 fluorescence, 3T3-L1 adipocytes, 24 h, 100 nL compound (AID 1168); settings: JC-1 mitochondrial fluorescence, higher = more signal, called active from +8 up or from −8 down; also: test concentration not given here
[18] = basal RPMI8226 mitochondrial membrane potential changes, profiling panel, cell-based, JC-1 fluorescence, 24 h, 100 nL compound (AID 1169); settings: RPMI8226 myeloma, JC-1 mitochondrial potential fluorescence, higher = more signal; also: test concentration not given here
[19] = basal MM1S mitochondrial membrane potential changes, profiling panel, cell-based, JC-1 fluorescence, 24 h, 100 nL compound (AID 1170); settings: higher = more signal; also: test concentration not given here
[20] = A549 lung cancer cell viability effects, profiling panel, resazurin fluorescence, 24 h, PK04 Diversity Set (AID 1171); settings: higher = more signal, called active from +8 up or from −8 down; also: test concentration not given here

NADPH oxidase 4 (Homo sapiens), sequence (Q9NPH5 whole entry, looked up): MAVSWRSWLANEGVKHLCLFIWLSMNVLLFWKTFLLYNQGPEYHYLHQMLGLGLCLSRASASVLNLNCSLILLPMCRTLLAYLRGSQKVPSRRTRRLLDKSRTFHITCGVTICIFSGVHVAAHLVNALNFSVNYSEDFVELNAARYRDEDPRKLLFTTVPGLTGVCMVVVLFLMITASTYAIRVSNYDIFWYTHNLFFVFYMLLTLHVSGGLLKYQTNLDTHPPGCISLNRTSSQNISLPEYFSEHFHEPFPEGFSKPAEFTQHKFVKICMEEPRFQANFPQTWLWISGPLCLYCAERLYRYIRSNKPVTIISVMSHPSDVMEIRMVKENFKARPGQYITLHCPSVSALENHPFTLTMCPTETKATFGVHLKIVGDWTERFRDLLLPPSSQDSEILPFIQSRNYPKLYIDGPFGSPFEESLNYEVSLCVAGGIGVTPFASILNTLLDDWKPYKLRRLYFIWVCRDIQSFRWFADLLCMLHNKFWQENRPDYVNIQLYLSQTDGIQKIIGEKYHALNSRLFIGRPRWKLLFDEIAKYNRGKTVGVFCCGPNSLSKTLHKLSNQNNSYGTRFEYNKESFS
NADPH oxidase 2 (Homo sapiens), sequence (P04839 whole entry, looked up): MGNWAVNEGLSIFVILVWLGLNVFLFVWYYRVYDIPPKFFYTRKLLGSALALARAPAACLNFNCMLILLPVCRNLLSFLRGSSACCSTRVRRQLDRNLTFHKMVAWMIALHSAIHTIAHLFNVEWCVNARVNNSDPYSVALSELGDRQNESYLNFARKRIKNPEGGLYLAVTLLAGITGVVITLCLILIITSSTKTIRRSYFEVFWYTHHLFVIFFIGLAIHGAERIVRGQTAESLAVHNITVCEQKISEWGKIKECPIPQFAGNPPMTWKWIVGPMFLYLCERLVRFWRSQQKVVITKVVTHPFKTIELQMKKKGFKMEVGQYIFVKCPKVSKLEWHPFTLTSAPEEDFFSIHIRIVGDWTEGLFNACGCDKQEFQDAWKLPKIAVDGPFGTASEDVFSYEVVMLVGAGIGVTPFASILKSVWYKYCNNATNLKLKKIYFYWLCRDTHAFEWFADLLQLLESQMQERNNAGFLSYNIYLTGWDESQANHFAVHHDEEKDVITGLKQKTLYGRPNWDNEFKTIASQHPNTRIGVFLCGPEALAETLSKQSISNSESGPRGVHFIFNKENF
NADPH oxidase 5 (Homo sapiens), sequence (Q96PH1 whole entry, looked up): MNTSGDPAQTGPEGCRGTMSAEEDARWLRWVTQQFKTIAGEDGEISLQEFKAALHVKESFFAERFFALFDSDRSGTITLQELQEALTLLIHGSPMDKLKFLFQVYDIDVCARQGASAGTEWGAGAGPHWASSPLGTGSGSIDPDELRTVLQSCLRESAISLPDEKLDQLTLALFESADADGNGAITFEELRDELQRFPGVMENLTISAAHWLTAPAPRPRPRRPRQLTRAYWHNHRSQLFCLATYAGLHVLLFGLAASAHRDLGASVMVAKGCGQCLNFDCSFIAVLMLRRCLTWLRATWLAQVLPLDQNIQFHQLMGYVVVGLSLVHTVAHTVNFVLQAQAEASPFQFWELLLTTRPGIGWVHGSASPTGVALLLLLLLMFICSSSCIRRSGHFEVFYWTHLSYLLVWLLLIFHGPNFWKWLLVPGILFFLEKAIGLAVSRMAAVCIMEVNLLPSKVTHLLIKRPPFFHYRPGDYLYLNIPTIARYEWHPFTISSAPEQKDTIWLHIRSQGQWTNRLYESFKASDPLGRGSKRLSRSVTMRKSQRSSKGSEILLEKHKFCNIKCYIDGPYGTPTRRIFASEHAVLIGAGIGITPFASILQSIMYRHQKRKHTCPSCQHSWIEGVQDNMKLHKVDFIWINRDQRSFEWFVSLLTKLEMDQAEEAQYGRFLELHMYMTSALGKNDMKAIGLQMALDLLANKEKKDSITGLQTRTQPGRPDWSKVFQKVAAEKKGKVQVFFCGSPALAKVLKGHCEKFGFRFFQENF

| Compound | z-score [1] | composite z-score [2] | z-score [3] | z-score [4] | z-score [5] | z-score [6] | z-score [7] | z-score [8] | z-score [9] | z-score [10] | z-score [11] | z-score [12] | z-score [13] | z-score [14] | z-score [15] | z-score [16] | z-score [17] | z-score [18] | z-score [19] | z-score [20] |
| --- | --- | --- | --- | --- | --- | --- | --- | --- | --- | --- | --- | --- | --- | --- | --- | --- | --- | --- | --- | --- |
| O=C1[C@H]2[C@H]3[C@H](O)[C@H](O)CC(=NO[C@@H]4O[C@H](CO)[C@@H](O)[C@H](O)[C@H]4O)[C@H]3CC[C@H]2C(=O)N1Cc1ccccc1 | -0.906 (inactive) | 0.0068 | 5.53 (inactive) | 0.117 (inactive) | -0.19 (inactive) | -0.801 (inactive) | 0.705 | -2.63 (inactive) | 0.587 (inactive) | 0.353 | -0.0916 | -0.0474 | -0.571 | 0.713 | -0.716 | 0.616 | -0.0221 (inactive) | 0.42 | -0.755 | 0.623 (inactive) |
| COc1ccc([Si](C)(C)[C@H]2[C@H](CC(=O)N3CCC[C@H]3CO)O[C@@]3(C(=O)N(Cc4cccc(N5C(=O)COc6ccccc65)c4)c4ccccc43)[C@@H]2C)cc1 | 1.62 (inactive) | 0.169 | 6.56 (inactive) | 0.0867 (inactive) | -0.749 (inactive) | -0.701 (inactive) | 1.03 | 1.1 (inactive) | 1.21 (inactive) | 2.99 | 0.819 | 0.198 | 1.01 | -2.42 | -4.37 | 4.27 | 1.86 (inactive) | -0.938 | 0.741 | -0.343 (inactive) |
| CCN1C(=O)[C@H]2[C@H]3[C@H](O)[C@H](O)CC(=NOCc4ccccc4)[C@@H]3CC[C@H]2C1=O | 0.401 (inactive) | 0.0224 | 0.425 (inactive) | -1.09 (inactive) | -0.0231 (inactive) | -2.2 (inactive) | 2.27 | -0.521 (inactive) | -0.0627 (inactive) | 0.388 | 0.391 | 0.817 | 1.43 | 0.565 | -0.714 | 0.402 | 0.752 (inactive) | -0.0637 | -0.758 | -0.725 (inactive) |
| CCOC(=O)C[C@H]1[C@H](OC(=O)c2cc3ccccc3oc2=O)[C@@H](NC(=O)c2ccc3ccccc3n2)c2cc(OCCCO)ccc2N1C(=O)c1ccccc1 | 0.571 (inactive) | 0.0793 | 1.31 (inactive) | -0.639 (inactive) | 0.628 (inactive) | -1.83 (inactive) | 0.63 | -0.253 (inactive) | -0.654 (inactive) | 0.86 | 0.321 | 2.22 | 0.11 | 0.204 | -0.785 | -0.187 | -0.408 (inactive) | -0.264 | -0.0996 | -0.881 (inactive) |
| CCOC(=O)CCN1C(=O)[C@H]2[C@H]3[C@H](O)[C@H](O)CC(=NOC[C@@H](O)COCc4ccco4)[C@@H]3CC[C@H]2C1=O | 0.401 (inactive) | 0.0861 | 3.93 (inactive) | 0.63 (inactive) | -0.403 (inactive) | 0.403 (inactive) | -0.426 | 0.48 (inactive) | 0.771 (inactive) | 0.6 | 0.14 | 0.171 | -0.324 | 0.366 | 0.557 | -0.906 | -0.125 (inactive) | -0.393 | -0.49 | -0.397 (inactive) |
| CCOC(=O)NN=C1C[C@@H](O)[C@@H](O)[C@@H]2[C@@H]3C(=O)N(CC)C(=O)[C@@H]3CC[C@@H]12 | -0.562 (inactive) | 0.0053 | -0.485 (inactive) | -0.246 (inactive) | -0.493 (inactive) | -0.336 (inactive) | 0.123 | -1.43 (inactive) | 0.0593 (inactive) | -0.641 | 0.296 | -0.538 | 0.322 | 0.0379 | 0.288 | -0.495 | -0.852 (inactive) | -0.151 | -0.662 | 0.45 (inactive) |
| CN1C(=O)C2C(C1=O)C1C=C(CCCO)C2C(c2ccc(CN3CCCC3)cc2)N1C (stereo not given) | -0.204 (inactive) | 0.0811 | 1.51 (inactive) | 0.621 (inactive) | 0.914 (inactive) | 0.378 (inactive) | 0.318 | -2.14 (inactive) | -1.25 (inactive) | -0.91 | -0.259 | 0.617 | -0.94 | 0.312 | -1.55 | 0.48 | -0.319 (inactive) | -0.667 | 0.287 | -1.1 (inactive) |
| COC(=O)[C@H](C)NC(=O)CCC1CC(OC(=O)NCc2ccc3c(c2)OCO3)CC2(CCCC(COC(=O)NCCOc3ccccc3)O2)O1 (stereo not given in full) | -0.638 (inactive) | -0.414 | -1.1 (inactive) | -0.123 (inactive) | -0.409 (inactive) | -0.323 (inactive) | 1.48 | -0.245 (inactive) | 0.758 (inactive) | 0.214 | 1.99 | 0.714 | 0.748 | 0.0937 | 0.487 | 0.916 | 1.67 (inactive) | -0.647 | -1.09 | 0.294 (inactive) |
| O=C1[C@H]2[C@H]3[C@H](O)[C@H](O)CC(=NOC[C@@H](O)COCc4ccco4)[C@H]3CC[C@H]2C(=O)N1c1cccc(Oc2ccccc2)c1 | 0.66 (inactive) | -0.353 | 3.18 (inactive) | 1.15 (inactive) | 1.28 (inactive) | 0.795 (inactive) | 0.404 | -2.98 (inactive) | 1.31 (inactive) | -0.185 | 1.26 | 0.01 | -0.463 | 0.511 | 0.977 | 0.526 | 0.994 (inactive) | 0.682 | -1.2 | 0.26 (inactive) |
